What all share (test): NCI-60 one-dose screen, 48 h (100 = growth as untreated, 0 = no growth, -100 = all killed)
One assay concerns EKVX NSCLC. Conditions: 10 µM.
The test system of another assay is SN12C renal. Conditions: 10 µM.
In the next assay the test system is UO-31 renal. The following applies: 10 µM.
The subject of a further assay is TK-10 renal. Conditions: 10 µM unless noted.
For a further assay, the system named is ACHN renal. Conditions: 10 µM.
For a further assay, the system named is A498 renal. Conditions: 10 µM.
The next assay concerns CCRF-CEM leukemia. The following applies: 10 µM.
For another assay, the system named is MOLT-4 leukemia. Conditions: 10 µM.
The subject of the next assay is CAKI-1 renal. The following applies: 10 µM.

Each structure is given as a SMILES string. About 83,000 compounds went through this panel and 20% of them were active in at least one assay; those are over-represented in the sample as a whole.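 Cell lines were cultured in 96-well plates, exposed to a single compound concentration, and assessed for percent growth 48 hours later.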 A number with no mark means an inactive call. The source made the active and inactive calls. The calls were made as follows: active = growth percent below 10; inactive = the rest.

As for `Cc1cc(O)ccc1O`, the growth was 94.6% in the assay with EKVX NSCLC; 95.3% in the assay on SN12C renal; 94.4% in the assay on UO-31 renal; 123% in the assay on TK-10 renal; 105% in the assay with ACHN renal; 103% in the assay on A498 renal. Also, the growth was 19.1% in the assay with CCRF-CEM leukemia and 65% in the assay with MOLT-4 leukemia.

`COc1ccc(C(C)C=O)cc1` (centres undefined): the growth in the assay with EKVX NSCLC was 126%; with SN12C renal, 104%; in the assay on UO-31 renal it was 93.7%; with TK-10 renal, 92.1%; in the assay with ACHN renal it was 103%; in the assay on CAKI-1 renal, 104%. Further, the growth with A498 renal was 121%; with MOLT-4 leukemia it was 93%.

With `O=C(CN1CCNCC1)N1CCOCC1`, the growth is 107% in the assay on EKVX NSCLC; 104% with SN12C renal; 84.6% with UO-31 renal; 110% in the assay with TK-10 renal; 110% in the assay with ACHN renal; 101% in the assay with CAKI-1 renal. The growth is 116% in the assay with A498 renal, 100% in the assay on CCRF-CEM leukemia and 81.6% in the assay on MOLT-4 leukemia.

Consider `CNc1nc(NC)c2cn[nH]c2n1`, for which the growth was 99.2% in the assay on EKVX NSCLC; 100% with SN12C renal; 78.6% with UO-31 renal; 108% with ACHN renal; 88.6% in the assay on CAKI-1 renal; 112% in the assay on A498 renal. Further, the figures for the growth in the assay with CCRF-CEM leukemia and in the assay on MOLT-4 leukemia were 5.44% (active) and 101%, respectively.

As for `CC(=O)OC(C(=O)O)c1ccccc1` (centres undefined), the growth was 111% in the assay on EKVX NSCLC; 101% in the assay on SN12C renal; 126% in the assay with UO-31 renal; 117% with TK-10 renal; 106% with ACHN renal; 104% with CAKI-1 renal. For the same molecule, the growth with CCRF-CEM leukemia is 86%; in the assay with MOLT-4 leukemia, 95.5%.

`O=c1cc(-c2ccccc2)oc2c1ccc1ccccc12`: the growth is 80.1% with EKVX NSCLC; 84.2% in the assay with SN12C renal; 58.9% with UO-31 renal; 108% in the assay on TK-10 renal; 77% with ACHN renal; 90.8% with CAKI-1 renal. Further, the results for the growth in the assay on A498 renal, in the assay with CCRF-CEM leukemia and in the assay with MOLT-4 leukemia were 73%, 89.4% and 75.6%, respectively.

Consider `CC1=CC(C)(C)NC(=S)N1c1ccc(S(=O)(=O)O)c2cccc(S(=O)(=O)O)c12`, for which the growth in the assay with EKVX NSCLC is 115%; in the assay with SN12C renal it was 103%; in the assay on UO-31 renal, 72.6%; with TK-10 renal, 106%; in the assay with ACHN renal it was 99.5%; in the assay on CAKI-1 renal, 115%. Moreover, the growth was 97.6% in the assay on A498 renal, 94.1% with CCRF-CEM leukemia and 114% with MOLT-4 leukemia.

`CCCCN(CCCC)CCCO`: the growth is 110% in the assay with EKVX NSCLC; 107% with SN12C renal; 104% in the assay on UO-31 renal; 85% in the assay on TK-10 renal; 105% in the assay with ACHN renal; 106% in the assay with CAKI-1 renal. Besides, the growth in the assay on A498 renal is 114%; in the assay with MOLT-4 leukemia it was 113%.

Turning to `CC1(c2ccccc2)NC(=O)NC1=O` (centres undefined), the growth with EKVX NSCLC is 120%; with SN12C renal, 96.9%; in the assay on UO-31 renal, 82.5%; in the assay on TK-10 renal, 98.8%; in the assay with ACHN renal, 107%; in the assay with CAKI-1 renal, 104%. In addition, the growth was 123% in the assay on A498 renal, 102% with CCRF-CEM leukemia and 101% in the assay on MOLT-4 leukemia.

For `COc1cc(C(=O)N/N=C/c2cccc([N+](=O)[O-])c2)cc(OC)c1OC`, the growth is 83.8% in the assay on EKVX NSCLC; 93.8% with SN12C renal; 73.7% in the assay with UO-31 renal; 81.1% in the assay on TK-10 renal; 79.9% in the assay on ACHN renal; 55.4% in the assay with CAKI-1 renal. Besides, the growth with A498 renal is 26.3%; with CCRF-CEM leukemia it was 62.1%; in the assay with MOLT-4 leukemia it was 70.7%.

On to `CC(=O)Nc1cccc(NC(C)=O)n1`, for which the growth is 104% with EKVX NSCLC; 99.7% in the assay with SN12C renal; 99.4% in the assay on UO-31 renal; 111% in the assay on TK-10 renal; 105% in the assay on ACHN renal; 126% in the assay with CAKI-1 renal. Besides, the growth was 100% in the assay with A498 renal, 90.3% in the assay on CCRF-CEM leukemia and 111% in the assay on MOLT-4 leukemia.

`NC(C(=O)O)c1ccc([N+](=O)[O-])cc1` (centres undefined): the growth in the assay with EKVX NSCLC was 98%; in the assay on SN12C renal it was 91.6%; in the assay with UO-31 renal, 78.2%; in the assay with TK-10 renal, 156%; in the assay with ACHN renal, 98.1%; with CAKI-1 renal, 99.5%. The growth is 107% with A498 renal, 98.5% with CCRF-CEM leukemia and 105% with MOLT-4 leukemia.

For `CCN(CC)c1ccc2nc3ccc(=[N+](CC)CC)cc-3oc2c1`, the growth in the assay on EKVX NSCLC was 8.19% (active); in the assay on SN12C renal, 0.99% (active); in the assay on UO-31 renal it was 56%; in the assay on TK-10 renal it was -26.1% (active); in the assay with ACHN renal, 8.56% (active); in the assay with CAKI-1 renal, 34.9%. The values for the growth in the assay on A498 renal, in the assay with CCRF-CEM leukemia and with MOLT-4 leukemia were 74.4%, 11.2% and -21.4% (active), respectively.

On to `O=[N+]([O-])c1ccc(Sc2ccncn2)c([N+](=O)[O-])c1`, for which the growth in the assay with EKVX NSCLC was 105%; with SN12C renal, 51.3%; with UO-31 renal it was 51.1%; in the assay on TK-10 renal it was 34.3%; with ACHN renal, 37.2%; in the assay with CAKI-1 renal, 39.7%. Besides, the growth was 127% in the assay on A498 renal, 41.2% with CCRF-CEM leukemia and 66.1% in the assay on MOLT-4 leukemia.

As to `NC(=S)CN1CCOCC1`, the growth in the assay with EKVX NSCLC is 112%; with SN12C renal, 103%; in the assay on UO-31 renal, 88%; in the assay on TK-10 renal, 99.3%; in the assay on ACHN renal, 103%; in the assay with CAKI-1 renal it was 95.6%. In addition, the growth in the assay on A498 renal was 89.9%; in the assay with CCRF-CEM leukemia, -25.8% (active); in the assay with MOLT-4 leukemia, 32.3%.

For the molecule `OCc1cccc2ccccc12`, the growth in the assay on EKVX NSCLC is 119%; in the assay on SN12C renal, 108%; with UO-31 renal it was 95.5%; with TK-10 renal, 100%; in the assay on ACHN renal, 98.6%; with CAKI-1 renal, 110%. Also, the growth with A498 renal is 109%; with MOLT-4 leukemia it was 97.5%.

For `CC1C(=O)c2ccccc2CC1C(=O)O` (centres undefined), the growth in the assay on EKVX NSCLC was 113%; in the assay with SN12C renal, 112%; in the assay with UO-31 renal, 100%; with ACHN renal it was 98.5%; in the assay with CAKI-1 renal, 83.2%; in the assay on A498 renal it was 142%. Besides, the growth is 99.1% in the assay on CCRF-CEM leukemia and 97.3% with MOLT-4 leukemia.

For the molecule `Cc1ccncc1C(N)=O`, the growth was 106% with EKVX NSCLC; 101% with SN12C renal; 97% in the assay with UO-31 renal; 112% in the assay with TK-10 renal; 95.3% with ACHN renal; 64.4% with CAKI-1 renal. Also, the growth is 82.7% with A498 renal, 83.1% with CCRF-CEM leukemia and 95.2% with MOLT-4 leukemia.

`CN(C)C(C)(C)CC(C)(C)C`: the growth in the assay with EKVX NSCLC is 95.8%; in the assay with SN12C renal, 98.3%; in the assay on UO-31 renal it was 76.7%; in the assay with TK-10 renal, 143%; with ACHN renal, 100%; in the assay on CAKI-1 renal, 101%. Further, the growth in the assay on A498 renal is 110%; in the assay with CCRF-CEM leukemia, 89.8%; with MOLT-4 leukemia it was 95.1%.

As to `OC1CCCc2ccccc21` (centres undefined), the growth with EKVX NSCLC was 100%; with SN12C renal it was 99%; with UO-31 renal it was 60.6%; in the assay with TK-10 renal, 86.4%; in the assay on ACHN renal, 97.9%; in the assay on CAKI-1 renal, 121%. Also, the growth is 120% in the assay on A498 renal, 94.8% with CCRF-CEM leukemia and 105% with MOLT-4 leukemia.

For `COC(=O)/C=C1\Sc2cc(F)ccc2NC1=O`, the growth in the assay with EKVX NSCLC was 88.2%; in the assay on SN12C renal, 116%; in the assay with UO-31 renal it was 101%; with TK-10 renal, 139%; in the assay on ACHN renal, 111%; in the assay on CAKI-1 renal it was 60.9%. The values for the growth in the assay with A498 renal, in the assay on CCRF-CEM leukemia and in the assay on MOLT-4 leukemia were 126%, 87.9% and 92.3%, respectively.

On to `Nc1ccc(NC(=O)c2cccc(N)c2)cc1`, for which the growth was 86.6% in the assay with EKVX NSCLC; 99.5% in the assay on SN12C renal; 123% in the assay on TK-10 renal; 97.8% with ACHN renal; 56.4% with CAKI-1 renal; 90.6% in the assay on A498 renal. For the same molecule, the growth in the assay on CCRF-CEM leukemia is 88.8%.

For the origin of these results see PubChem BioAssay (NCI).
